From PubChem
Pf apPOL block: Pf-apPOL DNA polymerase inhibition; Recombinant Pf-apPOL, molecular beacon fluorescence, 1.5 h; hit rate 0.25% among 210,000; inhibition, % at 10 µM
mHTT-CaM PPI inh: mHTT-calmodulin interaction abrogation; P42858; AlphaScreen His-mHTT/GST-CaM binding, luminescence; inhibition, % at 15 µM; hit rate 3.6% among 190,000; AID 1671202
Of the large screens only hits and unclear results are named; the others gave an inactive call; ! = a repeat was not active. Shown are actives, neighbours in structure and some others; about 3.5% of the full set was active somewhere. Rule as the data show it: active = inhibition above about 50%; inactive = the rest.

Cc1nn(Cc2ccc(F)cc2)c(C)c1NC(=O)c1noc2c1CCCCC2	mHTT-CaM PPI inh 53
COc1ccc(-n2nc(C(=O)NCC(=O)O)c3ccccc3c2=O)cc1	none
CC1=CC(=O)C=C(C)C1=NOC(=O)c1ccccc1Br	mHTT-CaM PPI inh 90
N#Cc1c(F)cccc1NCCc1ccc(Cl)cc1	none (no result: mHTT-CaM PPI inh)
Cc1cccc(C2CC(c3ccc(F)cc3)Nc3nc(N)nn32)c1 (stereo unspecified)	none
CN(C)C(=O)c1cc2c(s1)CCC(C(=O)NCc1ccccc1C(F)(F)F)C2 (stereo unspecified)	none
CSC1=N/C(=C\c2cc(Br)ccc2OCC(=O)O)C(=O)S1	mHTT-CaM PPI inh 68.0
COc1cc2c(cc1O)CC[C@@H]1[C@@H]2CC[C@]2(C)[C@@H](O)CC[C@@H]12	none (no result: mHTT-CaM PPI inh)
CCN(C)c1ccc(/C=C2/C(=O)N(c3ccc(Cl)c(Cl)c3)N=C2C)cc1	mHTT-CaM PPI inh 61.0
CCN(Cc1ccccc1)S(=O)(=O)c1ccc(C(=O)Nc2nnc(CSC)o2)cc1	none
COc1ccc(CCCC(=O)O)cc1C	Pf apPOL block 63
Cc1ccc(NCc2ccc(Cl)nc2)c(NCc2ccc(Cl)nc2)c1	mHTT-CaM PPI inh 54
CCOc1ccc(NC(=O)c2c(NC(=O)CNCCN3CCOCC3)sc3c2CCC3)cc1	mHTT-CaM PPI inh 81
CC1(C)C2CCC1(C)C(OCC(O)CN1CCN(c3ccccc3)CC1)C2 (stereo unspecified)	mHTT-CaM PPI inh 52
CCN(CCC#N)c1ccccc1	none
CN(C)/C(=C1/c2cc([N+](=O)[O-])ccc2-c2c1cc([N+](=O)[O-])cc2[N+](=O)[O-])N1CCOCC1	mHTT-CaM PPI inh 57.0
CCCNc1cc(N2CCCC(CCC(=O)NC3CC3)C2)ncn1 (stereo unspecified)	none
O=C(C=Cc1ccccc1)Oc1ccc2c(c1)OC(=Cc1ccco1)C2=O	mHTT-CaM PPI inh 79.3
CCC(C)NC(=O)c1cc(S(=O)(=O)N2CC(C)CC(C)C2)ccc1F (stereo unspecified)	none
CCCCOc1ccc(C(=O)NN)cc1	none
COc1ccc(NC(=O)Nc2nnc(Cc3ccc(F)cc3)s2)cc1	none
Nc1cc(-c2cccs2)[nH]n1	none (no result: Pf apPOL block)
CCOc1cc(C(=O)NCCSc2c(C)[nH]c3ccccc23)cc(OCC)c1OCC	none
N#CC(C#N)=C1C(Cl)=C(N2CCCCC2)c2ccccc21	mHTT-CaM PPI inh 56
O=C1C(=O)N(Cc2ccc(Cl)cc2)c2ccc(Cl)cc21	mHTT-CaM PPI inh 78!
COc1ccc(CNC(=O)C2(C)Oc3cccnc3N(C)C2=O)c(OC)c1 (stereo unspecified)	none
Cc1cccc(N2CC(C(=O)NCc3cccc(C(F)(F)F)c3)CC2=O)c1 (stereo unspecified)	none
O=C(O)c1cccc(Nc2nc(-c3ccccn3)cs2)c1	mHTT-CaM PPI inh 96
CCc1ccc(OCCNc2cc(N3CC(C)NC(C)C3)ccc2[N+](=O)[O-])cc1 (stereo unspecified)	mHTT-CaM PPI inh 100
CCOc1ccccc1CN(C)C1CCN(C)CC1	none
O=C1/C(=C/c2ccc(Br)o2)CC/C1=C\c1ccc(Br)o1	mHTT-CaM PPI inh 96.0
Cc1ccc2c(c1)sc(=NC(=O)c1ccc(S(=O)(=O)N3CCOCC3)cc1)n2C	none
Cc1ccc2[nH]c3c(c2c1)CCCC3NC(N)=O (stereo unspecified)	none
CCOc1ccc(NC(NC(=O)/C=C/c2ccccc2)C(Cl)(Cl)Cl)cc1 (stereo unspecified)	none
CC(C)n1cc2cc(C(=O)NCc3ccc(N4CCOCC4)cc3)sc2c1	none
CCOc1cc2c(cc1OCC)C(c1ccc(OC)cc1)OC(=O)C2 (stereo unspecified)	none
CN1C(=O)c2ccccc2C(C(=O)Nc2ccc(Cl)cn2)C1c1cn(C)c2ccccc12 (stereo unspecified)	none
Cn1ccc2c(N(Cc3ccccc3)Cc3ccccc3)cc3c(c21)C1CCC3C1 (stereo unspecified)	none
COc1ccc(-c2cc3c(c4c2ccn4C)C2CCC3C2)cc1F (stereo unspecified)	none
O=C(NCc1ccc(F)cc1)C1CCCN(c2ccc(-c3ccco3)nn2)C1 (stereo unspecified)	none
C[C@H](c1ccccc1)N1C[C@@H](COCc2ccccc2)Oc2cc(N3CC[C@H](O)C3)ccc2S1(=O)=O	mHTT-CaM PPI inh 77.8
CCC(=O)NC(c1ccccc1OC)c1cc(Cl)c2cccnc2c1O (stereo unspecified)	mHTT-CaM PPI inh 87.0
CSC1=N/C(=C/c2ccc(Br)cc2)C(=O)S1	none
Nc1nc(-c2ccc(-c3ccccc3)cc2)cs1	none
O=C(O)c1ccc(NC(=O)c2cc3ccccc3o2)cc1	none
COC(=O)Nc1ccc(S(=O)(=O)Nc2nc(C)cc(C)n2)cc1	none
COc1cccc(C2C=C(c3cccc(Br)c3)Nc3nnnn32)c1 (stereo unspecified)	none
O=C1c2ccccc2C(=O)c2c(NC(=O)c3coc4ccccc4c3=O)cccc21	none
CC1=C(C)C(=NS(=O)(=O)c2ccccc2)C=CC1=O	none
CC(=O)Nc1cccc(N=Cc2cc(Cc3ccccc3Cl)cc([N+](=O)[O-])c2O)c1	mHTT-CaM PPI inh 98
COc1ccc(CNC(=O)N2CCC3(C2)C(=O)N(C)c2ccccc23)cc1 (stereo unspecified)	none
COc1ccc(C2CC(c3ccccc3O)=NC3(CCN(C(C)C)CC3)N2)cc1OC (stereo unspecified)	none
O=C1CCN(Cc2ccccc2)CCN1[C@H](COc1ccccc1)c1ccccc1	mHTT-CaM PPI inh 84.8
Cn1cccc1C(CNC(=O)C(=O)Nc1ccon1)N1CCc2ccccc2C1 (stereo unspecified)	none
C=CCSc1nnc2c(n1)OC(c1ccc(F)cc1)N(C(C)=O)c1ccccc1-2 (stereo unspecified)	none
Cc1nnnn1-c1cc2c(s1)CCCC2	none (no result: Pf apPOL block)
CCc1ccc(CNC(=O)C2c3cc(OC)c(OC)cc3C(=O)N3CCc4ccccc4C23)cc1 (stereo unspecified)	none
CCc1c(C)c(C#N)c2nc3ccccc3n2c1NCCO	Pf apPOL block 73
CC(C)OCCCNC(=O)C1(C)CCC(=O)N1c1ccc(F)cc1 (stereo unspecified)	none
CCC(CC)C(=O)N1CCc2c(c(C(=O)NCc3ccc(Cl)cc3)nn2C)C1	mHTT-CaM PPI inh 71
COc1cc2c(cc1OC)C(COc1ccccc1OC)N(C(=O)c1ccco1)CC2 (stereo unspecified)	none
O=C(Cn1c(-c2ccccc2Cl)nc2ccccc2c1=O)Nc1ccc(F)c(Cl)c1	mHTT-CaM PPI inh 100.0
COc1ccccc1NC(=O)c1c(NC(=O)c2ccco2)sc2c1CCCC2	none
CN(Cc1ccccc1)S(=O)(=O)c1cc(C(=O)Nc2ccc(F)c(F)c2)ccc1F	none
N#C/C(=C\c1ccco1)c1nc2ccccc2[nH]1	none
CCOc1ccc(C(C)NC(=O)c2cc(NC(C)=O)cc3nc(C)ccc23)cc1 (stereo unspecified)	none
O=C(Nc1c(Cl)cccc1Cl)C1(c2ccccc2)CCOCC1	Pf apPOL block 85.8
Cc1ccc2c(=O)c(C(=O)c3cccc(F)c3)coc2c1	none
Cc1ccc([N+](=O)[O-])cc1NC(=O)C1CC1	none
CN1CCN(c2ncncc2N2CCC(C(=O)N3CCCCC3)CC2)CC1	none
O=C(CSc1nnc2ccc(-c3ccc4c(c3)OCO4)nn12)N1CCCc2ccccc21	none
CC1CCN(C(=O)C2CCCN2C(=O)c2cc(-c3ccccc3)on2)CC1 (stereo unspecified)	none
O=C(NCc1ccccc1Br)c1cn2c(n1)COCC2	none
CN1C(=O)c2cccnc2Sc2cc(NC(=O)c3cccc(Cl)c3)ccc21	none
CCN1CCC2(CC1)N=C(c1ccc3c(c1)OCO3)CC(c1cc(Cl)ccc1O)N2 (stereo unspecified)	none
CCOc1ccc(C2=C(CN3CCOCC3)C(c3ccccc3)c3ccccc3O2)cc1 (stereo unspecified)	none
Cc1cc(C)n(-c2nnc(N)nn2)n1	none (no result: Pf apPOL block)
O=[N+]([O-])c1cc(Br)c2nsnc2c1N1CCCCC1	mHTT-CaM PPI inh 77.0!
